In PubChem BioAssay (EPA / NIEHS):
Results filed as inconclusive are left out. Activity calls are given as the source filed them. The calls were made as follows, unless noted: active = hit-call score of the fitted dose curve at least 0.9, where 1 is the maximum; inactive = score below 0.9.

What was measured:
[1] = read-out: Transforming Growth Factor (TGFA), TGFA (gene 7039); assay: LTEA_HepaRG_TGFA: Life Technologies and Expression Analysis (LTEA) Assay for Transforming Growth Factor (TGFA) using HepaRG (AID 2283532); details: mRNA level, 48 h; actives raise or lower the signal
Outline: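 Differentiated human HepaRG cells, plated 48 h then switched to serum-free induction medium, were exposed in duplicate for 48 h to 8-point half-log series from 100 uM in 0.5% DMSO. TGFA mRNA measured by qRT-PCR, normalized to ACTB/GAPDH/POLR2A, bidirectional fit versus DMSO.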

[2] = read-out: Transforming Growth Factor (TGFB1), TGFB1 (gene 7040); assay: LTEA_HepaRG_TGFB1: Life Technologies and Expression Analysis (LTEA) Assay for Transforming Growth Factor (TGFB1) Transporter using HepaRG (AID 2283533); details: mRNA level, 48 h; actives raise or lower the signal
Outline: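 qRT-PCR readout of TGFB1 transcript in HepaRG lysates, normalized to three housekeeping genes; gain or loss of signal fitted relative to 0.5% DMSO vehicle. Exposure: 48 h, 8-point curve from 100 uM, duplicate wells.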

TIMP1, TIMP1 (gene 7076) = assay: LTEA_HepaRG_TIMP1: Life Technologies and Expression Analysis (LTEA) Assay for TIMP1 using HepaRG (AID 2283534); details: mRNA level, 48 h; actives raise or lower the signal;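 also: TaqMan qRT-PCR signal normalized to ACTB GAPDH and POLR2A housekeeping genes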
Outline: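 HepaRG, 48 h exposure, 8-pt half-log series from 100 uM in 0.5% DMSO, duplicates; TIMP1 transcript by Fluidigm qRT-PCR, housekeeping-normalized; bidirectional curve fit vs DMSO baseline.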

[3] = read-out: Tumor necrosis factor receptor 1 (TNFRSF1A), TNFRSF1A (gene 7132); assay: LTEA_HepaRG_TNFRSF1A: Life Technologies and Expression Analysis (LTEA) Assay for Tumor necrosis factor receptor 1 (TNFRSF1A) using HepaRG (AID 2283535); details: mRNA level, 48 h; actives raise or lower the signal
Outline: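 HepaRG, 48 h plating then 48 h chemical exposure, serum-free induction media; 8-pt CRC from 100 uM, half-log, 0.5% DMSO vehicle, duplicates. Readout: TaqMan qRT-PCR (Fluidigm), housekeeping-gene normalized; bidirectional fit vs DMSO.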

[4] = read-out: Thyroid Hormone Responsive (THRSP), THRSP (gene 7069); assay: LTEA_HepaRG_THRSP: Life Technologies and Expression Analysis (LTEA) Assay for Thyroid Hormone Responsive (THRSP) using HepaRG (AID 2283536); details: mRNA level, 48 h; actives raise or lower the signal
Outline: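 Differentiated human HepaRG cells were exposed in duplicate for 48 h in serum-free induction medium to eight concentrations (top 100 uM, half-log steps, 0.5% DMSO). Expression was quantified by TaqMan qRT-PCR, normalized to ACTB, GAPDH and POLR2A, with bidirectional fitting against DMSO.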

[5] = read-out: Cellular tumor antigen p53 (Homo sapiens) (UniProt P04637); assay: LTEA_HepaRG_TP53: Life Technologies and Expression Analysis (LTEA) Assay for Tumor Protein P53 (TP53) using HepaRG (AID 2283537); details: mRNA level, 48 h; actives raise or lower the signal
Outline: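 Gain or loss of TP53 mRNA signal is scored relative to 0.5% DMSO after 48 h chemical treatment of HepaRG liver cells, tested in duplicate at eight half-log concentrations up to 100 uM.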

[6] = read-out: UDP glucuronosyltransferase (UGT1A1), UGT1A1 (gene 54658); assay: LTEA_HepaRG_UGT1A1: Life Technologies and Expression Analysis (LTEA) Assay for UDP glucuronosyltransferase (UGT1A1) using HepaRG (AID 2283538); details: mRNA level, 48 h; actives raise or lower the signal
Outline: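 HepaRG cells, 0.5% DMSO vehicle, 48 h exposure in serum-free induction medium to 8-point half-log series topping at 100 uM, in duplicate. UGT1A1 mRNA by Fluidigm qRT-PCR, normalized to ACTB/GAPDH/POLR2A; bidirectional fit versus DMSO.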

[7] = read-out: UDP glucuronosyltransferase (UGT1A6), UGT1A6 (gene 54578); assay: LTEA_HepaRG_UGT1A6: Life Technologies and Expression Analysis (LTEA) Assay for UDP glucuronosyltransferase (UGT1A6) using HepaRG (AID 2283539); details: mRNA level, 48 h; actives raise or lower the signal
Outline: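 qRT-PCR readout of UGT1A6 mRNA (normalized to ACTB/GAPDH/POLR2A) in differentiated HepaRG cells after 48 h chemical exposure; 8 concentrations, top 100 uM, half-log steps, 0.5% DMSO. Bidirectional curve fit relative to DMSO baseline.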

[8] = read-out: X-box binding protein 1 (XBP1), XBP1 (gene 7494); assay: LTEA_HepaRG_XBP1: Life Technologies and Expression Analysis (LTEA) Assay for X-box binding protein 1 (XBP1) using HepaRG (AID 2283540); details: mRNA level, 48 h; actives raise or lower the signal
Outline: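 HepaRG, 48 h exposure, 8-pt half-log CRC top 100 uM, 0.5% DMSO vehicle, duplicates. Readout: TaqMan qRT-PCR of XBP1 mRNA, housekeeping-normalised (ACTB/GAPDH/POLR2A); bidirectional fit vs DMSO baseline.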

[9] = LTEA_HepaRG_LDH_cytotoxicity: Cytotoxicity Assessment in the Life Technologies and Expression Analysis (LTEA) Assay (AID 2283563; active = hit-call score of the fitted dose curve at least 0.9, where 1 is the maximum)
Outline: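 HepaRG (human liver line), 48 h exposure, 8-pt half-log series from 100 uM, 0.5% DMSO vehicle, duplicates. Read-out: LDH in spent medium. Positive-direction fit vs DMSO baseline.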

[10] = TOX21_p53_BLA_p2_viability: Viability Assessment in the Tox21 HCT-116 p53 Agonism Beta-lactamase Assay, Phase 2 (AID 2283591; active = hit-call score of the fitted dose curve at least 0.9, where 1 is the maximum;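 also: compound exposure lasted 16 h at 37 °C; actives lower the ATP signal meaning cytotoxicity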)
Outline: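 HCT-116 p53-bla cells (4000/well) rested 5 h at 37C, then received compounds in DMSO (217-fold dilution) for 16 h at 37C, 5% CO2. After the CCF4 read, CellTiter-Glo was added; ATP luminescence was read after 30 min at room temperature.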

[11] = molecular target: Cellular tumor antigen p53 (Homo sapiens) (UniProt P04637); assay: TOX21_p53_BLA_p2_ratio: Tox21 HCT-116 p53 Agonism Beta-lactamase Assay, Ratio, Phase 2 (AID 2283592; active = hit-call score of the fitted dose curve at least 0.9, where 1 is the maximum)
Cellular tumor antigen p53 (Homo sapiens), sequence (P04637 whole entry, looked up): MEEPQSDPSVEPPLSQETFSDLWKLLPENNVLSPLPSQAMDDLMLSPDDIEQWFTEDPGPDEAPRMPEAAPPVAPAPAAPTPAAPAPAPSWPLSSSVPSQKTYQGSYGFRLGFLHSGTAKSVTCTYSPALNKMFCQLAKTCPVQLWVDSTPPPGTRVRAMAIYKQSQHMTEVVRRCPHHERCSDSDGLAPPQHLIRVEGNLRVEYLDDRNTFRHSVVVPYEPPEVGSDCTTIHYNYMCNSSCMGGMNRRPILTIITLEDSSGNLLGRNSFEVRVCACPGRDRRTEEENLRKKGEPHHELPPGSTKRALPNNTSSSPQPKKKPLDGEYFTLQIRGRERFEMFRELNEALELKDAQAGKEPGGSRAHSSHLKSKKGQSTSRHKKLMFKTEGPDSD
Outline: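 In this cell-based reporter format, HCT116 cells were dosed with chemicals delivered from DMSO by 217-fold dilution and incubated 16 h at 37C. Emission at 460 and 530 nm after 2 h CCF4-AM loading provided the ratio, fitted upward versus DMSO.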

[12] = TOX21_p53_BLA_p3_viability: Viability Assessment in the Tox21 HCT-116 p53 Agonism Beta-lactamase Assay, Phase 3 (AID 2283593; active = hit-call score of the fitted dose curve at least 0.9, where 1 is the maximum;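 also: cells exposed to compound for 16 h before reading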)
Outline: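 HCT-116 cells (4000/well) rested 5 h at 37C, then got DMSO compounds by pin tool (217-fold dilution) for 16 h at 37C, 5% CO2. After the bla read, CellTiter-Glo was added and luminescence read at 30 min, room temperature.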

[13] = molecular target: Cellular tumor antigen p53 (Homo sapiens) (UniProt P04637); assay: TOX21_p53_BLA_p3_ratio: Tox21 HCT-116 p53 Agonism Beta-lactamase Assay, Ratio, Phase 3 (AID 2283596; active = hit-call score of the fitted dose curve at least 0.9, where 1 is the maximum)
Outline: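 HCT116 p53-bla cells (4000/well) given compound in DMSO (217-fold dilution) after 5 h, incubated 16 h at 37C. CCF4-AM substrate 2 h at room temperature; 460/530 nm emission ratio, gain fitted against DMSO.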

[14] = TOX21_p53_BLA_p4_viability: Viability Assessment in the Tox21 HCT-116 p53 Agonism Beta-lactamase Assay, Phase 4 (AID 2283597; active = hit-call score of the fitted dose curve at least 0.9, where 1 is the maximum;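 also: hits lower the luminescence signal meaning cytotoxicity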)
Outline: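 We seeded HCT116 p53 reporter cells at 4000/well and waited 5 h. We then added compounds in DMSO at a 217-fold dilution and incubated for 16 h. Viability was read as CellTiter-Glo luminescence after 30 min at RT.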

[15] = TOX21_p53_BLA_p5_viability: Viability Assessment in the Tox21 HCT-116 p53 Agonism Beta-lactamase Assay, Phase 5 (AID 2283600; active = hit-call score of the fitted dose curve at least 0.9, where 1 is the maximum)
Outline: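 Compounds, pinned from DMSO at 217-fold dilution, were left on the cells for 16 h. The viability endpoint was ATP content measured by CellTiter-Glo luminescence, where falling signal reflects cytotoxicity.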

[16] = molecular target: Cellular tumor antigen p53 (Homo sapiens) (UniProt P04637); assay: TOX21_p53_BLA_p4_ratio: Tox21 HCT-116 p53 Agonism Beta-lactamase Assay, Ratio, Phase 4 (AID 2283601; active = hit-call score of the fitted dose curve at least 0.9, where 1 is the maximum)
Outline: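 HCT116 cells carrying an inducible beta-lactamase reporter were plated at 4000 cells/well, rested 5 h, then exposed to compounds in DMSO (217-fold dilution) for 16 h at 37C. CCF4-AM substrate was loaded 2 h at room temperature; 460/530 nm emission ratio scored gain-of-signal versus DMSO.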

[17] = Tanguay_ZF_120hpf_MORT_legacy: (Legacy) Oregon State University Tanguay Lab 120 Hour Post-fertilization zebrafish Assay for Mortality (AID 2283633; active = hit-call score of the fitted dose curve at least 0.9, where 1 is the maximum)
Outline: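 Brightfield scoring of embryo death (binary) at 24 and 120 hpf; static exposure 6–120 hpf, 28C, sealed and foil-covered. Pronase-dechorionated 5D wild-type larvae, single embryo per well. DMSO 0.64% v/v; trimethyltin chloride 5uM positive control.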

Measured: AC50

c1cc[n+]2c(c1)-c1cccc[n+]1CC2
active: [14] 20 µM
inactive: all other assays above
